Here are results for four molecules from PubChem BioAssay.

Active and inactive are the calls of the source. Unless noted, no rule for the calls is given here.

Test [1] is described as follows: anti-His antibody binders, primary screen, artefact control for SMM control protein annotation, biochemical, small-molecule microarray, 635 nm fluorescence (AID 1128).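 Also: score merges feature fluorescence with signal-to-noise for each printed compound spot.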 As to conditions: anti-His Alexa647 antibody binding, higher = more signal.
Test [2] relates to Human papillomavirus type 1a E7 protein (residues 1-88). As to the kind of experiment: HPV1a E7 small-molecule binders, primary screen, biochemical, small-molecule microarray, residues 1-88, 635 nm (AID 1129). The conditions noted are these: small-molecule microarray binding, fluorescence 635 nm; higher = more signal.
In test [3] the target is Focal adhesion kinase 1 (Homo sapiens) (UniProt Q05397). As to the kind of experiment: small-molecule microarray binders of FAK, primary screen, biochemical, 635/667 nm fluorescence, BSA, DTT (AID 1130).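 Also: composite of spot emission at 667 nm and signal to noise over triplicate slides.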 As to conditions: PTK2 binding, 635 nm fluorescence, higher = more signal.
For test [4], the system named is Fibrinogen (Alexa647-labelled). As to the kind of experiment: fibrinogen binders on compound microarrays, profiling panel, artefact control for SMM control-protein annotation, biochemical, small-molecule microarray, 635/667 nm fluorescence (AID 1131).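 Also: z-score merges 667 nm fluorescence with per-spot signal-to-noise over triplicate slides.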 The conditions noted are these: fibrinogen-A647 binding fluorescence, higher = more signal.
Test [5] deals with Follistatin (Homo sapiens) (UniProt P19883). The test is described as follows: follistatin binders on small-molecule microarrays, primary screen, biochemical, small-molecule microarray, 635/667 nm fluorescence (AID 1132). The conditions noted are these: FST binding, 635 nm fluorescence, higher = more signal.
In test [6] the target is Fibroblast growth factor 2 (Homo sapiens) (UniProt P09038). The test is described as follows: FGF2 binders on small-molecule microarrays, primary screen, biochemical, small-molecule microarray, 635/667 nm fluorescence (AID 1133). The conditions noted are these: small-molecule microarray binding, FGF2, fluorescence 635/667; higher = more signal.
The nature of test [7]: mitochondrial membrane potential change in A549 cells, profiling panel, cell-based, JC-1 fluorescence, basal, 24 h, 100 nL (AID 1138).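 Also: A549 lung adenocarcinoma cells under basal conditions with no added stimulus; test concentration not given here.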 As to conditions: higher = more signal.
Another test has as its system Lefty1. As to the kind of experiment: Lefty1 binders on small-molecule microarrays, primary screen, biochemical, small-molecule microarray, 635/667 nm fluorescence (AID 1139). The conditions noted are these: small-molecule microarray binding, fluorescence 635/667; higher = more signal.
Test [8] concerns wheat germ agglutinin (Triticum aestivum), Alexa647-labelled. As to the kind of experiment: wheat germ agglutinin binders on compound microarrays, profiling panel, artefact control for SMM control-protein annotation, biochemical, small-molecule microarray, 635/667 nm fluorescence (AID 1140).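 Also: score merges 667 nm feature emission with signal to noise over triplicate slides.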 The conditions noted are these: WGA-A647 binding, 635 nm fluorescence, higher = more signal.

Test [9] has as its target Luciferin 4-monooxygenase (Photinus pyralis) (UniProt P08659). As to the kind of experiment: firefly luciferase enzyme inhibitors, primary screen, biochemical, luminescence, purified enzyme, 2006 set (AID 1141).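 Also: cell-free assay with purified firefly luciferase at 100 ng per well in PBS; test concentration not given here.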 The conditions noted are these: SteadyGlo luminescence, 30 min, higher = more signal, called active from +8 up or from −8 down.
Test [10] relates to Wnt5a (protein binding on small-molecule microarray). As to the kind of experiment: Wnt5a binders on small-molecule microarray, primary screen, biophysical, 635/667 nm fluorescence (AID 1142).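 Also: fluorescence read at 667 nm with signal to noise per printed feature.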 As to conditions: 635 nm fluorescence, higher = more signal.
Test [11] in a line: cell viability in Huh7 cells, primary screen, cytotoxicity control for HCV replication inhibitor project, CellTiter-Glo luminescence, basal, 48 h (AID 1143).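 Also: Huh7 hepatoma cells carrying a hepatitis C replication reporter with no stimulus; test concentration not given here.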 The conditions noted are these: Huh7 HCV replicon, higher = more signal, called active from +8 up or from −8 down. (In general: Cellular ATP, detected with luciferase, serves as a proxy for viable cell number.)
Test [12] is described as follows: P. aeruginosa biofilm formation inhibitors, primary screen, PAO1 strain, BacTiter-Glo luminescence, LB-PBS (AID 1144). The conditions noted are these: 12 h, higher = more signal.
Test [13] is described as follows: CREB reporter modulators without forskolin, primary screen, cell-based, PC12, CRE-LacZ reporter, unstimulated (AID 1145). As to conditions: no forskolin, luminescence, 4.5 h, higher = more signal, called active from +8 up or from −8 down.
Test [14] is described as follows: CREB reporter modulators under forskolin, primary screen, cell-based, PC12, CRE-LacZ reporter, forskolin-stimulated (AID 1146).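 Also: PC12 cells with 6xCRE LacZ reporter stimulated by forskolin 10 µM; beta-galactosidase reporter signal reflecting CREB driven transcription.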 The conditions noted are these: luminescence, 4.5 h, higher = more signal, called active from +8 up or from −8 down.
Test [15] concerns the target Streptavidin (Streptomyces avidinii) (UniProt P22629). As to the kind of experiment: streptavidin binders on small-molecule microarray, primary screen, artefact control for SMM compound annotation, biophysical, 635/667 nm fluorescence (AID 1147).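 Also: signal reflects streptavidin binding to arrayed compounds as a control protein.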 The conditions noted are these: streptavidin binding, higher = more signal.
The nature of test [16]: small-molecule binders of probe aInhba, primary screen, biochemical, small-molecule microarray, 635/667 nm fluorescence (AID 1148).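 Also: score merges 667nm spot fluorescence with signal-to-noise for antibody binding to printed compounds.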 The conditions noted are these: higher = more signal.
Test [17] addresses Torsin-1A (Homo sapiens) (UniProt O14656). As to the kind of experiment: torsin A binders from cell lysate, primary screen, small-molecule microarray, wild-type, 635/667 nm (AID 1149). The conditions noted are these: COS7 hTOR1A-WT lysate, 635 nm fluorescence, higher = more signal.
Test [18] has the same target. As to the kind of experiment: small-molecule binders of mutant TOR1A in lysate, primary screen, cell lysate, small-molecule microarray, COS7 lysate, 635/667 nm fluorescence (AID 1150).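 Also: score pools 667 nm emission and signal to noise measuring lysate protein binding.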 The conditions noted are these: COS7 hTOR1A mutant lysate, 635 nm fluorescence, higher = more signal.
The test system of test [19] is Sonic hedgehog protein (Shh). The test is described as follows: small-molecule binders of Shh protein, primary screen, biochemical, small-molecule microarray, 635/667 nm fluorescence (AID 1151).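 Also: Shh protein binding to compounds spotted on small-molecule microarray slides; score combines spot fluorescence intensity with signal-to-noise across triplicate slides.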 As to conditions: small-molecule microarray binding, 635 nm fluorescence; higher = more signal.

Follistatin (Homo sapiens), sequence (P19883 whole entry, looked up): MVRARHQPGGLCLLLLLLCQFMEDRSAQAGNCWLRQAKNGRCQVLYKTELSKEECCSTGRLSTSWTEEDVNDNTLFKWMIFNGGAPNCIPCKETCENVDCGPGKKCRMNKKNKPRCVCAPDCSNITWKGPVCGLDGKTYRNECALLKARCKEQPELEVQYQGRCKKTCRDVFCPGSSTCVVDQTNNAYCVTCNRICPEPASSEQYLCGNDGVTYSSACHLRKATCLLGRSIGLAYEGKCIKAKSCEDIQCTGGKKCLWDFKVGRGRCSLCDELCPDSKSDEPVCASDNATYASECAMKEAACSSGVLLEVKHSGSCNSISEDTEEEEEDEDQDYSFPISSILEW
Torsin-1A (Homo sapiens), sequence (O14656 whole entry, looked up): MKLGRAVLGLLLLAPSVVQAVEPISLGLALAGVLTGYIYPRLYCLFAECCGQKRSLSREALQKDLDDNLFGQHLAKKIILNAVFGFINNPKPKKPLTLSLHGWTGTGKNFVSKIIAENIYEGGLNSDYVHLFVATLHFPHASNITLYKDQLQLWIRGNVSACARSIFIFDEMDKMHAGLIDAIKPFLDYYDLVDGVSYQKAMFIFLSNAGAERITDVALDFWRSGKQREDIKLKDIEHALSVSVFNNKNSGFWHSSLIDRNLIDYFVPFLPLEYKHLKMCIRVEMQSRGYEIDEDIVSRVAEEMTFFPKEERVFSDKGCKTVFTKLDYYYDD
Focal adhesion kinase 1 (Homo sapiens), sequence (Q05397 whole entry, looked up): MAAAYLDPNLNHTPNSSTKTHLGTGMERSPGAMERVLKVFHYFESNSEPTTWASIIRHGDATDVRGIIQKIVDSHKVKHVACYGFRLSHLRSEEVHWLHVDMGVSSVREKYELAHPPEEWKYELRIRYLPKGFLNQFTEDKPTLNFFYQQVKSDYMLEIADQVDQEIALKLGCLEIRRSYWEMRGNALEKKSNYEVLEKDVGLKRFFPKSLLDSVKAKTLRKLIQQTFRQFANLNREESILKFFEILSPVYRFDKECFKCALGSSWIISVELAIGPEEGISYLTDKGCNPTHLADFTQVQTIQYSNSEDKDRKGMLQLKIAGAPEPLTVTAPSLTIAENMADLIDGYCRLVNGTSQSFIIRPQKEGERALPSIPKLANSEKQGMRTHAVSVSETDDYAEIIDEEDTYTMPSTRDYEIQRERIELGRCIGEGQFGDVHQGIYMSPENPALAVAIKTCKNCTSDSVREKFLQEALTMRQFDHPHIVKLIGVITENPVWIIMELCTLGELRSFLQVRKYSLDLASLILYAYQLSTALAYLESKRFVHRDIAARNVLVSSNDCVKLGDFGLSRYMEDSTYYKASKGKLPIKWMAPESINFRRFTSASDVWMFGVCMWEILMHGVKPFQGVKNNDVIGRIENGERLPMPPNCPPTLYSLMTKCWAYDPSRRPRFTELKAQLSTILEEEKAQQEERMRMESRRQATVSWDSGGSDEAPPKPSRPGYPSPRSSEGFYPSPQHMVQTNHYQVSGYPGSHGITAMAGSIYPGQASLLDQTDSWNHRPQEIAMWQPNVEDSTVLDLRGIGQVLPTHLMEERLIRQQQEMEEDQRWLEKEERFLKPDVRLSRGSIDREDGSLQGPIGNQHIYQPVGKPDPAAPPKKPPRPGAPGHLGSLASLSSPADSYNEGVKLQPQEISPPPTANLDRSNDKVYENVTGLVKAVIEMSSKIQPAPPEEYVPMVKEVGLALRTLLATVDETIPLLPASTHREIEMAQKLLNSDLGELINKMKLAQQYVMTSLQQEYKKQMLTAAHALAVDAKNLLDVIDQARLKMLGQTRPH
Luciferin 4-monooxygenase (Photinus pyralis), sequence (P08659 whole entry, looked up): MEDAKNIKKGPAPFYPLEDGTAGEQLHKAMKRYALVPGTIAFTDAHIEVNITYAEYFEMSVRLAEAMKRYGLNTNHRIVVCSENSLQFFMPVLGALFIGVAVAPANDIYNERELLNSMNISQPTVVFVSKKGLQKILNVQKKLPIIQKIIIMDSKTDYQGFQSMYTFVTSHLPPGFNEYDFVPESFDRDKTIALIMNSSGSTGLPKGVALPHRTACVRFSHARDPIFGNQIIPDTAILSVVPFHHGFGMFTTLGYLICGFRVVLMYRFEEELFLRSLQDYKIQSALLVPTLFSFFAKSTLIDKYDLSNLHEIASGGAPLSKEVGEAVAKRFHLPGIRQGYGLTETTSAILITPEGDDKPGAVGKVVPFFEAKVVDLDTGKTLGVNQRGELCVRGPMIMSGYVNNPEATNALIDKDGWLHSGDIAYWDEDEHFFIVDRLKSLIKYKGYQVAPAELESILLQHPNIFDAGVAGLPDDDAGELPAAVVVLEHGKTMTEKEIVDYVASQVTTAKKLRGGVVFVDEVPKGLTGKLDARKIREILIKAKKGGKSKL
Streptavidin (Streptomyces avidinii), sequence (P22629 whole entry, looked up): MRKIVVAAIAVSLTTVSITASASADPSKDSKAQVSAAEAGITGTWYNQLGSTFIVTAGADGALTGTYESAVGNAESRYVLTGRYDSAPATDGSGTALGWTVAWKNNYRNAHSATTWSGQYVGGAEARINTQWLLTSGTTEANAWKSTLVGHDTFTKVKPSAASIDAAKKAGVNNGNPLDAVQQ
Fibroblast growth factor 2 (Homo sapiens), sequence (P09038 whole entry, looked up): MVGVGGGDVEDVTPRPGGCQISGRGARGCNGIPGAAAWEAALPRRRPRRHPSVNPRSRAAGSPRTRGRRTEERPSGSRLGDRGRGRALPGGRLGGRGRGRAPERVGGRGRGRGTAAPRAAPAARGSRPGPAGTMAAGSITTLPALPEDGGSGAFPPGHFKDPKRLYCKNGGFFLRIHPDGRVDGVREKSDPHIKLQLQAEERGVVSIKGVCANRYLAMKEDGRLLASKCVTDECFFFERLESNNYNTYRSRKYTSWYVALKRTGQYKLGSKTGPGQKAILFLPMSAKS

Regarding `COC(=O)[C@H](C)NC(=O)CCC1CC(OC(=O)NCc2ccc3c(c2)OCO3)CC2(CCCC(COC(=O)NCc3cccc(C(F)(F)F)c3)O2)O1` (stereo not given in full), the composite z-score in test [1] was found to be 0.0275; in test [2], 0.741; in [3], 0.587; in test [4], 0.387; in [5], 0.792; in [6], 0.63. For the same molecule, the composite z-score in the test with Lefty1 is 1.15; in test [8], 0.613; in test [10], -0.0362; in test [15] it was 0.634; in test [16], 0.0852; with Torsin-1A (Homo sapiens) [17], 0.703. Besides, the composite z-score stood at 0.279 with Torsin-1A (Homo sapiens) [18] and 1.28 in [19]. Further, the z-score in test [7] was -0.238; in [9], 0.969 (inactive); in test [11], -0.109 (inactive); in [12], -0.0589 (inactive); in test [13] it was -0.794 (inactive); in [14] it was -0.631 (inactive).

For the molecule `CCOC(=O)[C@H](CC(C)C)NC(=O)CCC1CC(OC(=O)NCCc2ccc(F)cc2)CC2(CCCC(COC(=O)NCCc3ccccc3OC)O2)O1` (stereo not given in full), the composite z-score was found to be 1.35 in test [1]; 0.903 in test [2]; 0.0376 in test [3]; 0.956 in test [4]; 0.236 in test [5]; 0.399 in test [6]. Also, the composite z-score in the test on Lefty1 is 0.522; in [8] it was 0.0393; in test [10], 0.145; in test [15], 0.805; in test [16], -0.0736; with Torsin-1A (Homo sapiens) [17] it was 0.0877. In addition, the composite z-score with Torsin-1A (Homo sapiens) [18] came to 0.528; in test [19] it was 0.567. Also, the z-score in test [7] was 0.848; in [9], 0.109 (inactive); in test [11], -0.451 (inactive); in test [12] it was -0.256 (inactive); in [13] it was 1.64 (inactive); in test [14], 0.135 (inactive).

On to `CC(C)CON=C1[C@H]2CCn3c(=O)n(Cc4cc5c(cc4Cl)OCO5)c(=O)n3[C@H]2[C@H](O)[C@@H]2O[C@H]12`, for which the composite z-score in [1] was 0.158; in [2] it was 0.489; in test [3], 0.217; in test [4], 0.172; in [5], 0.768; in test [6], 0.42. Besides, the composite z-score was 0.452 with Lefty1; -0.121 in [8]; 0.26 in test [10]; 1.49 in test [15]; -0.0332 in [16]; 1.39 in the test with Torsin-1A (Homo sapiens) [17]. For the same molecule, the composite z-score in the test with Torsin-1A (Homo sapiens) [18] stood at 0.49; in test [19], 0.504. Besides, the z-score in [7] was -0.937; in [9] it was 0.748 (inactive); in test [11], -2.89 (inactive); in test [12] it was 0.376 (inactive); in test [13], 1.87 (inactive); in test [14] it was 0.819 (inactive).

For the molecule `CO[C@@H]1COC(=O)[C@H](CCSC)NC(=O)CC=C[C@@H](C)COC(=O)[C@H](C)NC(=O)CC=C[C@H]1C`, the composite z-score is -0.229 in test [1]; 0.255 in test [2]; -0.342 in [3]; -0.433 in test [4]; 0.96 in test [5]; 1.62 in [6]. Besides, the composite z-score is 1.2 in the test on Lefty1; -0.543 in [8]; 0.312 in test [10]; -0.793 in [15]; -0.103 in test [16]; 1.49 with Torsin-1A (Homo sapiens) [17]. Besides, the composite z-score with Torsin-1A (Homo sapiens) [18] was determined as 0.152; in test [19], 1.46. The z-score in test [7] is 0.812; in test [9], -1.2 (inactive); in test [11] it was 0.208 (inactive); in test [12] it was 0.0303 (inactive); in test [13], 1.97 (inactive); in test [14] it was -0.306 (inactive).
